# Screening data from PubChem BioAssay.
# Hits are enriched below; roughly 20% of the tested compounds scored in any of these assays.
# Shiga toxin inh – A qHTS for Small Molecule Inhibitors of Shiga Toxin. Vero cells, Shiga toxin protein synthesis inhibition reporter. inhibition, % at 38.7 µM. 9.2% of 290,000 active. AID 2315, 2010; in the data active = inhibition mostly above about 28%, no sharp cut-off; inactive = mostly below about 43%; also: 0% is about no effect
# CHX counter – Cycloheximide Counterscreen for Small Molecule Inhibitors of Shiga Toxin. 12% of 300,000 active. cell reporter, cycloheximide protein synthesis inhibition counterscreen. AID 2314, 2010. max response, %; in the data active = max response mostly above about 13%, no sharp cut-off; inactive = mostly below about 14%; also: read at 38.3 µM for the half of the compounds with a filed dose; 0% is about no effect
# Pf growth 96h – Primary qHTS for delayed death inhibitors of the malarial parasite plastid, 96 hour incubation | P. falciparum luciferase reporter growth, 96 h | Potency, µM (titrated, usually from 28.7 µM), inactives show at the highest dose activity change, negative = inhibition, usual class: inhibitors | 6.9% of 320,000 active | AID 504834, 2011; also: potency is read from the fitted curve at half-maximal effect; % is scaled to controls: 0 for no effect and ±100 for the full control effect
#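 Delayed-death screen, second-generation endpoint: infected erythrocytes, 2% hematocrit, 0.05% parasitemia final; 96 hours at 37 C, 5% CO2; luciferase detection reagent; luminescence decrease equals reduced growth.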
# Pf growth 48h – Primary qHTS for delayed death inhibitors of the malarial parasite plastid, 48 hour incubation; P. falciparum luciferase growth in erythrocytes, 48 h; Potency, µM (highest dose often 28.7 µM), for the others: top-dose activity change, negative = inhibition, usual class: inhibitors; 5.9% of 310,000 active; also: potency is read from the fitted curve at half-maximal effect; % is scaled to controls: 0 for no effect and ±100 for the full control effect
#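 Firefly luciferase activity from engineered P. falciparum reports growth; inhibitors lower the luminescent signal. Cultures contained 2% hematocrit erythrocytes at 0.1% final parasitemia.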
# HCMV inh – qHTS Assay for inhibitors of the human cytomegalovirus (HCMV); 4.5% of 410,000 active; HFF cells, HCMV-luciferase reporter, 72 h; active compounds read low; activity change, negative = inhibition, % at 57.5 µM; in the data active = activity change below about -60%; inconclusive = no clear call, values can overlap the other calls; inactive = above about -39%; also: % is scaled to controls: 0 for no effect and ±100 for the full control effect
#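 Two compound doses tested in HFFs infected with HCMV-luciferase, MOI 1 PFU/cell, 72 h at 37C. Lysate luminescence read with OneGlo; data normalized against buffer-only and 10uM Salinomycin inhibitor controls.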
# * hit, by the source's call; ? = inconclusive; / = no result shown; ! = repeats disagree; [ ] = another dose, or the depositor's remark. Unless noted, calls follow the shape of the dose curve; as a rule, active = well fitted inhibition curve with a large enough effect; inconclusive = small, poorly fitted or top-dose-only effect, or another doubt; inactive = no such curve, though single readings can be large or run the other way.
SMILES,Shiga toxin inh,CHX counter,Pf growth 96h,Pf growth 48h,HCMV inh
Cc1cc(OCC(=O)NCCCn2ccnc2)c2c(C)c(C)c(=O)oc2c1,31.9,8.9,-22.6%,4.1%,25.7
CC(Oc1cccc(Cl)c1)C(=O)Nc1cc(S(=O)(=O)N2CCOCC2)ccc1N1CCCC1 (stereo not given),/,/,0.4%,-22.6%,11.1
CCOc1ccc(NC(=O)CC2C(=O)N(c3cccc(C)c3)C(=O)N2Cc2ccco2)cc1 (stereo not given),/,/,/,/,-19.8
CC(=O)c1ccc(NC(=O)Cn2c(=O)nc(-c3ccccc3)c3cc(Cl)ccc32)cc1,/,/,/,/,15.4
C[C@H](NC(=O)c1ccccc1Cl)C(=O)OC(C(=O)Nc1cc(C(F)(F)F)ccc1Cl)c1ccccc1 (stereo not given in full),4.6,18.5,8.28µM*,/,-31.3
CC(=O)N1CCc2cc(S(=O)(=O)NC(Cc3ccccc3)C(=O)NCc3ccccc3)ccc21 (stereo not given),/,/,/,/,-4.2
CCOc1ccc2nc(SCC(=O)Nc3cc(C)on3)c(C)cc2c1,-9.5,-2.2,?,?,-6.9
COc1ccc(/C=N/Nc2cc(C)nc3c(C)cccc23)cc1,-19.2,-3.2,-17.5%,?,-23.5
CC(C)N1CCN(Cc2ccc(OCc3ccccc3)cc2)CC1CCO (stereo not given),-3.0,12.3,?,-15.3%,?
Cc1ccc(C(=O)Nc2ccc(C)c(S(=O)(=O)Nc3ccccc3Cl)c2)s1,1.8,7.9,3.7%,-7.6%,?
CCN(CC)CCNC(=O)c1ccc2c(=O)n3nc(Nc4ccccc4)sc3nc2c1,/,/,/,/,-90.5*
O=C(NC1CCS(=O)(=O)C1)c1c(NC(=O)C2COc3ccccc3O2)sc2c1CCCC2 (stereo not given),23.1,-3.2,51.4%,?,-13.0
CCN(CC)c1ccc(-c2nn3c(-c4ccccc4OC)nnc3s2)cc1,17.5,-0.6,11.4%[5.75 µM],2.62µM*,/
COC(=O)C1=C(C)NC(C)=C(C(=O)OC(C)C)[C@H]1c1cccc2nonc12,/,/,2.56µM*,4.55µM*,/
Clc1ccccc1-c1nnc2sc(CCc3ccccc3)nn12,28.5,6.5,/,13.1µM*,30.5
CCN(CC)C(=O)c1cccc(-c2csc(C(C)(O)c3cccc(OC)c3)n2)c1 (stereo not given),/,/,/,/,-77.7*
Cc1ccc(CN(C(=O)c2cc(=O)c3cc(Cl)c(C)cc3o2)C2CCS(=O)(=O)C2)cc1 (stereo not given),-16.4,-2.9,4.65µM*,?,13.2
COc1ccccc1C(=O)NNC(=O)c1cccc(Br)c1,/,35.0*,-12.9%,165.8%,81.2
CCOC(=O)C1CCN(C(=O)Nc2ccc3c(c2)nc(C)n3C)CC1,53.4*,49.1*,?,347.9%,47.2
COc1cc2c(cc1OC)C(c1cccs1)N(C(=O)c1ccc(S(=O)(=O)N(C)C)cc1)CC2 (stereo not given),-0.7,9.2,13.1µM*,10.4µM*,-19.8
CCc1ccc(OCC(=O)NC(Cc2c[nH]c3ccccc23)C(=O)O)cc1 (stereo not given),/,/,/,/,-1.7
COCc1cc(=O)n2[nH]c(C)nc2n1,9.3,-1.7,-0.3%[5.75 µM],-8.6%,29.2
O=C(O)C1CC(=O)N(c2ccc(OCc3ccccc3Cl)cc2)C1 (stereo not given),-4.1,-3.9,/,-5.6%,-39.9
COc1ccccc1C(=O)NNC(=O)c1ccccc1Br,/,13.3*,10.4µM*,10.0%,98.5
O=C(NCc1ccccc1Cl)c1cnc(N2CCCCC2)c2ccccc12,/,/,/,/,25.5
SMILES,Shiga toxin inh,CHX counter,Pf growth 96h,Pf growth 48h,HCMV inh
CCO[C@@H]1OC(C(N)=O)=C[C@H](c2ccc3c(c2)OCO3)[C@H]1CCCO,-6.6,-1.1,54.6%,56.4%,-95.2*
COc1ccccc1-c1csc(Cc2nnc3n2CCCCC3)n1,152.6*,46.3*,38.0%,-0.1%,-2.2
COc1ccccc1NC(=S)Nc1ccccc1F,16.2,9.2,38.1%,16.0%,-14.6
O=C(/C=C/NNC(=O)c1cccc(Br)c1)c1cccc(Br)c1,49.9,1.9,/,9.28µM*,26.9
COc1ccc(NC(=O)CN2CCC(n3c(C)nc4cc(F)ccc43)CC2)c(OC)c1,-18.8,-4.7,3.6%,?,9.3
COc1ccc(C2c3ccc4ccccc4c3Oc3ncn(CCN4CCOCC4)c(=N)c32)cc1 (stereo not given),-20.2,-7.7,6.57µM*,11.7µM*,?
CCOC(=O)N1CCN(C(=O)C(=O)c2cn(CC(=O)N3CCCCCC3)c3ccccc23)CC1,-8.4,-2.6,11.7µM*,11.7µM*,-36.2
COc1cc(/C=C/C(=O)OCc2csc(CC(=O)Nc3ccc(C)cc3)n2)ccc1OCC#N,/,/,13.1µM*,?,0.0
CCOc1ccc(Cl)cc1/C=N/NC(=O)CNC(=O)c1ccccc1,-5.1,-6.3,0.4%,-4.3%,-10.6
N#Cc1cc([N+](=O)[O-])ccc1NC(=O)COC(=O)C12CC3CC(CC(C3)C1)C2,2.6,1.1,?,-19.2%,/
Cc1ccc(C)c(NC(=O)CN(C)C(=O)Cc2ccccc2)c1,-11.1,1.6,-33.7%,-12.6%,16.8
O=C(Nc1nccs1)c1ccccc1N=Cc1ccccc1,47.9*,24.9*,135.7%,33.3%,-8.5
O=C(c1cc(Br)c[nH]1)N1CCSCC1,-4.9,5.8,17.3%,13.4%,?
COC(=O)c1ccccc1NC(=O)CN1CCC(n2nnc3cc(F)ccc32)CC1,-2.6,-2.5,/,?,61.7
C=CCSc1nc2nc(C)cc(C)n2n1,-3.4,-3.6,0.329µM*,8.0%,-4.2
Cc1ccc(C)c(C(=O)N2CCC(c3nc4c(nnn4Cc4ccccc4)c(=O)[nH]3)CC2)c1,/,/,/,/,30.4
C[C@@H]1CN([C@H](C)CO)C(=O)CCCn2cc(nn2)CO[C@H]1CN(C)C(=O)Nc1ccc(-c2cccs2)cc1,/,/,/,/,-9.6
COc1ccc2c(c1)CCc1c(C(=O)N3CC4(C)CC3CC(C)(C)C4)noc1-2 (stereo not given),0.9,0.5,?,14.7µM*,?
c1ccc(COc2ccc(OCCCCN3CCCCC3)cc2)cc1,69.9*,55.2*,?,/,39.3
Cc1nn(-c2ccccc2)c(C)c1/C=N/NC(=O)CSc1nnc(SCc2ccccc2Cl)s1,42.3,35.2*,?,29.9%,-17.7
CCOC(=O)C1CCC/C1=N\NC(=O)CN(c1cc(OC)ccc1OC)S(=O)(=O)c1ccccc1 (stereo not given),-4.7,-5.4,6.6%,?,-26.0
Clc1ccc(N2CCN(c3cnc4ccccc4n3)CC2)cc1,48.9*,18.6*,/,59.7%,-5.7
ON=C1c2ccccc2-c2ccc(Br)cc21,/,/,/,/,-62.7*
Cc1ccccc1Nc1ccc(S(=O)(=O)N2CCOCC2)cc1[N+](=O)[O-],-9.9,-3.1,-22.0%,-5.6%,3.1
CCN1C(C(=O)c2ccccc2)=C(OC(=O)c2ccccc2OC)c2ccccc2S1(=O)=O,/,/,/,/,-72.7*
